In publication PMC7862700, “An all-to-all approach to the identification of sequence-specific readers for epigenetic DNA modifications on cytosine” one finds binding signal data, which are given here for one sequence.

Holding throughout (test): DAPPL (digital affinity profiling via proximity ligation, sequencing); 10 mM Tris-HCl pH 7.5, 50 mM NaCl, 1 mM DTT, 4% glycerol, room temperature, 30 min; GST-TFs on glutathione beads, 16-mer random dsDNA library, 0.1% formaldehyde crosslink after washing; high values mean tight binding
One test addresses T1, FLI1 (Homo sapiens, UniProt Q01543 1-452).
T1 sequence: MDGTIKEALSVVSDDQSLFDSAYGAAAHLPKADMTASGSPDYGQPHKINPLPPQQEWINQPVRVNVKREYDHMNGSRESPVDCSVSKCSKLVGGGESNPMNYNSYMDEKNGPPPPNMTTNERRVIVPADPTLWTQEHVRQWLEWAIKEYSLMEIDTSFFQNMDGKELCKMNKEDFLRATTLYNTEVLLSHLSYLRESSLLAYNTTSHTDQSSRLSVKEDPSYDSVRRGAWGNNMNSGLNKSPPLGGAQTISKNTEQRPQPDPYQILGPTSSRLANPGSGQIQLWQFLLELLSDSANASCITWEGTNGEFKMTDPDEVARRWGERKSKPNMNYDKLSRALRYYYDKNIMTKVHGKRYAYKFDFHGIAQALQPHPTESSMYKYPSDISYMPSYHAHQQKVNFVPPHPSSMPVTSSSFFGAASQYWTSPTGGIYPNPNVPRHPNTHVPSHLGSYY
The conditions noted are these: protein: recombinant; tags: N-terminal GST; dsDNA, one strand shown. An outline of the steps: (§1)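 Binding signal is defined as a hexamer's read frequency for one factor over its frequency for the tag-only sample. To obtain reads, GST-fused human transcription factors were expressed in yeast, captured on glutathione beads, barcoded with DNA and pooled with that sample. Pools met 200 nmole of a 16-mer random double-stranded DNA library in Tris/NaCl/DTT/glycerol buffer for 30 min at room temperature before washing, 0.1% formaldehyde crosslinking, proximity ligation (BsaI/T4 ligase, 1 h, 37 °C), PCR and Illumina NextSeq500 sequencing.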

Another test has as its target T2, ELK1 (Homo sapiens, UniProt P19419 1-428).
T2 sequence: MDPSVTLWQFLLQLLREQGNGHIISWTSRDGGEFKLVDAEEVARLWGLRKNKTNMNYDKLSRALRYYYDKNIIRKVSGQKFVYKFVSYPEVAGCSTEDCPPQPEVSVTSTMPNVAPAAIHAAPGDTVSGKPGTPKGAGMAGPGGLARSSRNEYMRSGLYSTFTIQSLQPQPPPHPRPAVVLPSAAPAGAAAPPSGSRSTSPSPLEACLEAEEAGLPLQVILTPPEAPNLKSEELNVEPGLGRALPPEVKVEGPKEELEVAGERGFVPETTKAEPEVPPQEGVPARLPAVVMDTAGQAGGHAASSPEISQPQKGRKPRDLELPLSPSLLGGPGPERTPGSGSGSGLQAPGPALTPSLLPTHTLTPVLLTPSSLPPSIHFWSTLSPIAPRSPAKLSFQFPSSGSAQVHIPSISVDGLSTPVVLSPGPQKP
As to conditions: protein: recombinant; tags: N-terminal GST; dsDNA, one strand shown. The essentials: as §1

Another test addresses T3, GABPA (Homo sapiens, UniProt Q06546 1-454).
T3 sequence: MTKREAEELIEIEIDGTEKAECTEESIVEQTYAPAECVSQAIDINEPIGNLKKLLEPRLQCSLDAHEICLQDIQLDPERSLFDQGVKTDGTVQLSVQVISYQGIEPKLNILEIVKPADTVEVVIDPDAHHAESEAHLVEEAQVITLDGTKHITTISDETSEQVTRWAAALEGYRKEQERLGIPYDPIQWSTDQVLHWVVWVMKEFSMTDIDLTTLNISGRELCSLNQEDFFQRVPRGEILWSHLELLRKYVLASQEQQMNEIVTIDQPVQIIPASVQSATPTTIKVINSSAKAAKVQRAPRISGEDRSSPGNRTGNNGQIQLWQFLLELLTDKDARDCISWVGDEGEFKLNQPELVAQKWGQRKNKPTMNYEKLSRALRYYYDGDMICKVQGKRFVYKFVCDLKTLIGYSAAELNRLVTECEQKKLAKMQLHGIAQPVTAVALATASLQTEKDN
As to conditions: protein: recombinant; tags: N-terminal GST; dsDNA, one strand shown. The essentials: as §1

A further test concerns the target T4, ERG (Homo sapiens, UniProt P11308 1-479).
T4 sequence: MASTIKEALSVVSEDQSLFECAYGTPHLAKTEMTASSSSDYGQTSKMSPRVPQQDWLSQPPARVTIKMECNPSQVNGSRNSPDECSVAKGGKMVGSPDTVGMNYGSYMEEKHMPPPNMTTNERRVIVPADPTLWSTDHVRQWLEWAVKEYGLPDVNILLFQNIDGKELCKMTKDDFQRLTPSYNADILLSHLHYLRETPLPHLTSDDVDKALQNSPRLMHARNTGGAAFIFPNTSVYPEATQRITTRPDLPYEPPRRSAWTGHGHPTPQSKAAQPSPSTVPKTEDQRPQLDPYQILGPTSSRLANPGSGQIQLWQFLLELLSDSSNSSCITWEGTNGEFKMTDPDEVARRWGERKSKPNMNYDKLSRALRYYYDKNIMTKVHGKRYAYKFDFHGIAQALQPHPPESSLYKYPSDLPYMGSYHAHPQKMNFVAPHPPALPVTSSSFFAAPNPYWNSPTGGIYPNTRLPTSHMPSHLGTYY
The conditions noted are these: protein: recombinant; tags: N-terminal GST; dsDNA, one strand shown. An outline of the steps:
as §1

The target in a further test is ELF1 (Homo sapiens, UniProt P32519 1-619). As to conditions: protein: recombinant; tags: N-terminal GST; dsDNA, one strand shown. The essentials:
as §1

For the next test, the target named is T5, EHF (Homo sapiens, UniProt Q9NZC4 1-300).
T5 sequence: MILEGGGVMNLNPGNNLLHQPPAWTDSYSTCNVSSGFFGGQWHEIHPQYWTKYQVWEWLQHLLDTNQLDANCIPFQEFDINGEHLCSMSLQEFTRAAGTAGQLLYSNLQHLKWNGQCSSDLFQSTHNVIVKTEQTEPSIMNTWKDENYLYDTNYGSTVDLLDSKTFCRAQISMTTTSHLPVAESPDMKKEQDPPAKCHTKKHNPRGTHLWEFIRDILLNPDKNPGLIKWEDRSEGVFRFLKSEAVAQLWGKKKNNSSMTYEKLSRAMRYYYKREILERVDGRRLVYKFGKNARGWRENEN
As to conditions: protein: recombinant; tags: N-terminal GST; dsDNA, one strand shown. The essentials: as §1

The target of the next test is SPI1 (Homo sapiens, UniProt P17947 1-270). As to conditions: protein: recombinant; tags: N-terminal GST; dsDNA, one strand shown. The essentials: as §1
The next test deals with SPIB (Homo sapiens, UniProt Q01892 1-262). The conditions noted are these: protein: recombinant; tags: N-terminal GST; dsDNA, one strand shown. The essentials: as §1
Chain of SPIB (Q01892 whole entry): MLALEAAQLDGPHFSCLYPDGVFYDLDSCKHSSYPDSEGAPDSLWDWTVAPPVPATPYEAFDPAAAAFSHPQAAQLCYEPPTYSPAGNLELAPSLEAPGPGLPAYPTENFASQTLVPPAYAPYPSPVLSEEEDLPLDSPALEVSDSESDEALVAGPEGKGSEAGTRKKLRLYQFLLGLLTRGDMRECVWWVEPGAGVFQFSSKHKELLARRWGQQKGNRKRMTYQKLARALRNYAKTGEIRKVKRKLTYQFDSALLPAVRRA
For another test, the target named is T6, ELK3 (Homo sapiens, UniProt P41970 1-407).
T6 sequence: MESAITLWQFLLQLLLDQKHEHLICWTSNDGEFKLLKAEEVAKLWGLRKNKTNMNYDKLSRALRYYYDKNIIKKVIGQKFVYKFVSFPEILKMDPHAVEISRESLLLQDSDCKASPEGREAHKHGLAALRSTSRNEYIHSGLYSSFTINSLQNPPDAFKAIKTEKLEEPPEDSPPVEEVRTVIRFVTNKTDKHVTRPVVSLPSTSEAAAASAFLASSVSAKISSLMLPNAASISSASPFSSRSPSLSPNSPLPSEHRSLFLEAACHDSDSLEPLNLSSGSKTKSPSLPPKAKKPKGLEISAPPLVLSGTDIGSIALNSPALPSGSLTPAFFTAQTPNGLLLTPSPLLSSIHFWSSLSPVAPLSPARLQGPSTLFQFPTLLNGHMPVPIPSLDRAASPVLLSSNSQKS
As to conditions: protein: recombinant; tags: N-terminal GST; dsDNA, one strand shown. The essentials:
as §1

A further test has as its target ETV5 (Homo sapiens, UniProt P41161 1-510). As to conditions: protein: recombinant; tags: N-terminal GST; dsDNA, one strand shown. An outline of the steps:
as §1

Another test deals with HSF1 (Homo sapiens, UniProt Q00613 1-529). The conditions noted are these: protein: recombinant; tags: N-terminal GST; chain copies: 3; dsDNA, one strand shown. The essentials: as §1
Chain of HSF1 (Q00613 whole entry): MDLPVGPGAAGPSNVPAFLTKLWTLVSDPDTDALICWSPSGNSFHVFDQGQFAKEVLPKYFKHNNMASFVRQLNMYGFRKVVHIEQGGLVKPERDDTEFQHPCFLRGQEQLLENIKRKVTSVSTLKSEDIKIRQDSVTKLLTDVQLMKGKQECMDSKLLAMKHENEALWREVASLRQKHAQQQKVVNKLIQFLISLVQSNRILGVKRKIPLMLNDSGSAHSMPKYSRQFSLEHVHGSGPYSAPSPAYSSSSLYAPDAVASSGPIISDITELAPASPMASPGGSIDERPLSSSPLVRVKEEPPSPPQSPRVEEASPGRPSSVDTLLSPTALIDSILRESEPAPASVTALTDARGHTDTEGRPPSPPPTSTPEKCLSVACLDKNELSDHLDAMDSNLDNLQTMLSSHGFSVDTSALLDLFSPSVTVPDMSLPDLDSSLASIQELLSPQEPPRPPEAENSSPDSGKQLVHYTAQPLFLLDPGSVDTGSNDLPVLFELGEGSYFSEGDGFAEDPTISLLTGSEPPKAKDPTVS
The target in another test is ELF4 (Homo sapiens, UniProt Q99607 1-663). The conditions noted are these: protein: recombinant; tags: N-terminal GST; dsDNA, one strand shown. The essentials: as §1
Chain of ELF4 (Q99607 whole entry): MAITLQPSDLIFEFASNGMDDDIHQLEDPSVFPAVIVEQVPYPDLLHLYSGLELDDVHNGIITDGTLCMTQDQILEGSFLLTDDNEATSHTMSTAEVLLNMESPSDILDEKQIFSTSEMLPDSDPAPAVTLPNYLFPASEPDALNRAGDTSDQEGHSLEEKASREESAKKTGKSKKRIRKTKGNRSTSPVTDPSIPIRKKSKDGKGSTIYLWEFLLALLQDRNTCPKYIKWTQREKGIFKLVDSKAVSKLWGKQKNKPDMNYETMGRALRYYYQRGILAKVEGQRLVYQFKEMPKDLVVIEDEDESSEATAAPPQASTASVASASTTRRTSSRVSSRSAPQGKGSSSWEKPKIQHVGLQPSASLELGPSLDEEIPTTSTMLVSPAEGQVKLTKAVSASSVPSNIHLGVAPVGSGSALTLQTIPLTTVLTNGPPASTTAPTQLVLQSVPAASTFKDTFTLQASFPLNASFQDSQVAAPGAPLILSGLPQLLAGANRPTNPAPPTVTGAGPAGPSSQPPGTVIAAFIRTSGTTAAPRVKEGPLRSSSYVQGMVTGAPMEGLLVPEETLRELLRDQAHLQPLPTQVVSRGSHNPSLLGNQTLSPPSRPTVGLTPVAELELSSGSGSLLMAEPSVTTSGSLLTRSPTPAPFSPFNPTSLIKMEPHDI
Another test concerns the target T7, ELK4 (Homo sapiens, UniProt P28324-2 1-405).
T7 sequence: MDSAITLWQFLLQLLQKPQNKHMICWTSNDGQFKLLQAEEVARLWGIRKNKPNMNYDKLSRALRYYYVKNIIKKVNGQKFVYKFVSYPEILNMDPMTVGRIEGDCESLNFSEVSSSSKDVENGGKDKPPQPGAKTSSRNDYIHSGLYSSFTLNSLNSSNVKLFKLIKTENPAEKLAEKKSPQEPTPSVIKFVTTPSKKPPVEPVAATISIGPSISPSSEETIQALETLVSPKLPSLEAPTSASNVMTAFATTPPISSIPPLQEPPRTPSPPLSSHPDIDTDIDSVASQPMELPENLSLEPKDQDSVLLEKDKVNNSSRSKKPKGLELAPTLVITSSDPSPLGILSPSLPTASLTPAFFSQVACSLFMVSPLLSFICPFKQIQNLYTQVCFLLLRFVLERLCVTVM
The conditions noted are these: protein: recombinant; tags: N-terminal GST; dsDNA, one strand shown. The essentials:
as §1

A further test has as its target T8, ETV2 (Homo sapiens, UniProt O00321 1-342).
T8 sequence: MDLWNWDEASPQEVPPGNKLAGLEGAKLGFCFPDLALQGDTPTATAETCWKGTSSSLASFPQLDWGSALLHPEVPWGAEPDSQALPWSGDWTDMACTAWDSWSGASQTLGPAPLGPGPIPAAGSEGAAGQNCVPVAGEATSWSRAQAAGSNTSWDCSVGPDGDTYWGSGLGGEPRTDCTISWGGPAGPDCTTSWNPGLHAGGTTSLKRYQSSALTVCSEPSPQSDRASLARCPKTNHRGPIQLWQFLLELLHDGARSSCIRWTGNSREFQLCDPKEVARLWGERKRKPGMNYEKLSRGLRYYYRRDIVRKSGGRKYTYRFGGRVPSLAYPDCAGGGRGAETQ
As to conditions: protein: recombinant; tags: N-terminal GST; dsDNA, one strand shown. The essentials:
as §1

The target of the next test is T9, ELF3 (Homo sapiens, UniProt P78545 1-371).
T9 sequence: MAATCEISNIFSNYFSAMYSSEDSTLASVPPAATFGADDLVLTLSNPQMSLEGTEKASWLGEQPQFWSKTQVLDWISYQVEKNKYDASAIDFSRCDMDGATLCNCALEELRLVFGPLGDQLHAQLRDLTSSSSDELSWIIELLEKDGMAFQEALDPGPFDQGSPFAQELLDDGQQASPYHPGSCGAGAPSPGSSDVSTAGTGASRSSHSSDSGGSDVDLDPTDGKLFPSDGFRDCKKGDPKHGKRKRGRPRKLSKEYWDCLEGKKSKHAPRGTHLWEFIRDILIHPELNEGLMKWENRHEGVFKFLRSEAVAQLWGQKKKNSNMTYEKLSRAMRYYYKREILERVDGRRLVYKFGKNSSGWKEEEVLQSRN
As to conditions: protein: recombinant; tags: N-terminal GST; dsDNA, one strand shown. An outline of the steps: as §1

The next test has as its target CRX (Homo sapiens, UniProt O43186 1-299). The conditions noted are these: protein: recombinant; tags: N-terminal GST; dsDNA, one strand shown. The essentials: as §1
The target of another test is ETV1 (Homo sapiens, UniProt P50549 1-477). The conditions noted are these: protein: recombinant; tags: N-terminal GST; dsDNA, one strand shown. The essentials:
as §1

Chain of CRX (O43186 whole entry): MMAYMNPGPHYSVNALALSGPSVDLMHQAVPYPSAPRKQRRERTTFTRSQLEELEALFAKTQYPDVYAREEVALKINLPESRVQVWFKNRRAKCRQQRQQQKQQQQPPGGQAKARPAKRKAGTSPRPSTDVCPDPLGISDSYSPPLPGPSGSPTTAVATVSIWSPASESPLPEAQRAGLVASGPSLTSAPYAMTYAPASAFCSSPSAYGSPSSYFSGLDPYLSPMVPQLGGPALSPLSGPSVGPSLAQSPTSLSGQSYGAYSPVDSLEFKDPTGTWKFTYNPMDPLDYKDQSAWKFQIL
Chain of ELF1 (P32519 whole entry): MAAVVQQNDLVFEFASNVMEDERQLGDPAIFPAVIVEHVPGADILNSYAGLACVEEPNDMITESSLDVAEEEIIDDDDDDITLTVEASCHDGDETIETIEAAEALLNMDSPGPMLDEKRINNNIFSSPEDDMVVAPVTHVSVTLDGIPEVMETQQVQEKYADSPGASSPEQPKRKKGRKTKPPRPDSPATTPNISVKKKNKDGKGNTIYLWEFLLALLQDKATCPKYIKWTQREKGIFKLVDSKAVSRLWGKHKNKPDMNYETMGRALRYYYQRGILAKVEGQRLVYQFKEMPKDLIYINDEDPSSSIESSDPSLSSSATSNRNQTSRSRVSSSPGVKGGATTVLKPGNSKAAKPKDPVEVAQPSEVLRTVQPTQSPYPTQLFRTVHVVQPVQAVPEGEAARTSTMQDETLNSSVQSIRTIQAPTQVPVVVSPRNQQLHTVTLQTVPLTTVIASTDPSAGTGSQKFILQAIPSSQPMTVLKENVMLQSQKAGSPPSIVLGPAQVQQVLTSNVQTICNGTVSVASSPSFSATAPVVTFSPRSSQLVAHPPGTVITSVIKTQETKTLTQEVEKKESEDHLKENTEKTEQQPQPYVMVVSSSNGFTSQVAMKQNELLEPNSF
Chain of ETV1 (P50549 whole entry): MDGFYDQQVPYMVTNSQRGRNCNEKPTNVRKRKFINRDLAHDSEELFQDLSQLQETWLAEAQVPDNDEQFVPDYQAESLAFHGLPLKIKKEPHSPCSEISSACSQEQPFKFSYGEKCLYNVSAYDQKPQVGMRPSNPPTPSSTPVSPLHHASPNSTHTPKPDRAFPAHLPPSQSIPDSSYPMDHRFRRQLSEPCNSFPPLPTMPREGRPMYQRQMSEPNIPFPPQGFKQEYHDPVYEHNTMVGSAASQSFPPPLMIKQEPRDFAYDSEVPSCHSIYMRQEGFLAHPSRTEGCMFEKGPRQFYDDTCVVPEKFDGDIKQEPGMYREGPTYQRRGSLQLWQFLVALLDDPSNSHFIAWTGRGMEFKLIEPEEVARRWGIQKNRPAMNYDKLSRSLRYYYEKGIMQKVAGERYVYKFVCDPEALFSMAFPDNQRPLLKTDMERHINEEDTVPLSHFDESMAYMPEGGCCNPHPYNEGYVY
Chain of ETV5 (P41161 whole entry): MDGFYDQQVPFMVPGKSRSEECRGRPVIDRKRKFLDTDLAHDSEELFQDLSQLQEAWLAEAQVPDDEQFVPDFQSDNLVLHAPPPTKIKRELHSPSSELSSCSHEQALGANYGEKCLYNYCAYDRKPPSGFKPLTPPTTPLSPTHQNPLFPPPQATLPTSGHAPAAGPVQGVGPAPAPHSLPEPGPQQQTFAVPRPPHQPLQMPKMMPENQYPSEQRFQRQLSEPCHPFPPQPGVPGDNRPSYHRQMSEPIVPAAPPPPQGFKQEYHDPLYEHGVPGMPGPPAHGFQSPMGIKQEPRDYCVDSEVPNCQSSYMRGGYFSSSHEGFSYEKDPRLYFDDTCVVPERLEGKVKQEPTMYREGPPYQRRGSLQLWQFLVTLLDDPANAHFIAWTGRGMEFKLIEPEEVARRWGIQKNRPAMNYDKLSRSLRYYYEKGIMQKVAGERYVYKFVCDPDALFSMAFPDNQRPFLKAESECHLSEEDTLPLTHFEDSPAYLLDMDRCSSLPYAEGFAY

For ATTGAA, the binding signal in the test with FLI1 is 1.07 fold enrichment (6-mer frequency, TF over GST control); in the test with ELK1, 1.16 fold enrichment (6-mer frequency, TF over GST control); with GABPA, 1.07 fold enrichment (6-mer frequency, TF over GST control); with ERG, 1.05 fold enrichment (6-mer frequency, TF over GST control); with ELF1, 1.06 fold enrichment (6-mer frequency, TF over GST control); with EHF it was 1.03 fold enrichment (6-mer frequency, TF over GST control). The binding signal in the test with SPI1 is 1.04 fold enrichment (6-mer frequency, TF over GST control); with SPIB it was 1.09 fold enrichment (6-mer frequency, TF over GST control); in the test with ELK3 it was 1.11 fold enrichment (6-mer frequency, TF over GST control); with ETV5, 1.05 fold enrichment (6-mer frequency, TF over GST control); with HSF1, 1.01 fold enrichment (6-mer frequency, TF over GST control); with ELF4 it was 1.01 fold enrichment (6-mer frequency, TF over GST control). The binding signal is 1.06 fold enrichment (6-mer frequency, TF over GST control) with ELK4; 1 fold enrichment (6-mer frequency, TF over GST control) with ETV2; 1.07 fold enrichment (6-mer frequency, TF over GST control) with ELF3; 1.06 fold enrichment (6-mer frequency, TF over GST control) in the test with CRX; 1.15 fold enrichment (6-mer frequency, TF over GST control) with ETV1.
